Compounds without any hit were thinned out: in the full panel of roughly 79,000, 15% have a hit. Unmarked numbers belong to inactive results. Calls of active or inactive are those of the source. Cut-off read from the data, not from the text of the source: active = growth inhibition above about 70%; inactive = the rest.
Experiments:
[1] = NCI Yeast Anticancer Drug Screen. Data for the rad50 strain (AID 155);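 note: 0% = growth of vehicle-only cultures of the same strain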; conditions: S. cerevisiae rad50 strain growth inhibition, active compounds read high
Procedure, shortened: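 Vehicle-treated cultures provide the reference for the growth inhibition reported for compound-exposed, repair-deficient yeast.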

[2] = NCI Yeast Anticancer Drug Screen. Data for the mec2-1 strain (AID 157); conditions: S. cerevisiae mec2-1 strain, active compounds read high
Procedure, shortened: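 Compounds were applied to mec2-1 yeast cells. Their growth was then compared with that of vehicle-treated cultures to give growth inhibition.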

[3] = NCI Yeast Anticancer Drug Screen. Data for the sgs1 mgt1 strain (AID 161);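 note: 0% = growth of cultures given vehicle only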; conditions: S. cerevisiae sgs1 mgt1 strain, active compounds read high
Procedure, shortened: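 Percent growth inhibition was derived by comparing compound-exposed mutant yeast with vehicle-exposed cultures. The strain carries alterations in DNA damage repair.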

[4] = NCI Yeast Anticancer Drug Screen. Data for the cln2 rad14 strain (AID 165);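 note: 0% = growth equal to vehicle treated cultures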; conditions: S. cerevisiae cln2 rad14 strain, active compounds read high
Procedure, shortened: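 Strain: cln2 rad14 yeast, altered in cell cycle control and DNA damage repair. Read-out: growth inhibition vs vehicle.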

[5] = NCI Yeast Anticancer Drug Screen. Data for the bub3 strain (AID 167); conditions: S. cerevisiae bub3 mutant strain, active compounds read high
Procedure, shortened: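 Mutant yeast screening strain plus compound; vehicle-treated cultures serve as the 0% inhibition reference.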

[6] = NCI Yeast Anticancer Drug Screen. Data for the mlh1 rad18 strain (AID 175); conditions: S. cerevisiae mlh1 rad18 strain growth inhibition, active compounds read high
Procedure, shortened: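 A repair-deficient yeast strain is exposed to test compound, and growth is scored relative to vehicle-treated controls.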

[7] = at 5.0 µM (retest, dose inferred, filed as 0.5)
[8] = at 50.0 µM (retest, dose inferred, filed as 5.0)

Compound	growth inhibition [1, 7]	growth inhibition [1, 8]	growth inhibition ([1]; at 50.0 µM)	growth inhibition [2, 7]	growth inhibition [2, 8]	growth inhibition ([2]; at 50.0 µM)	growth inhibition [3, 7]	growth inhibition [3, 8]	growth inhibition ([3]; at 50.0 µM)	growth inhibition [4, 7]	growth inhibition [4, 8]	growth inhibition ([4]; at 50.0 µM)	growth inhibition [5, 7]	growth inhibition [5, 8]	growth inhibition ([5]; at 50.0 µM)	growth inhibition [6, 7]	growth inhibition [6, 8]	growth inhibition ([6]; at 50.0 µM)
O=[N+]([O-])c1ccc(-c2ccccc2Cl)c([N+](=O)[O-])c1	2%	95% (active)	95.8% (active)	-7%	92% (active)	95.7% (active)	6%	96% (active)	91.2% (active)	-8%	83% (active)	80.1% (active)	-6%	93% (active)	95.8% (active)	5%	97% (active)	93.7% (active)
FC(F)(F)c1cccc(N2CCN(c3c4c(nc5ccccc35)CCCCC4)CC2)c1	-4%	96% (active)	95.5% (active)	4%	99% (active)	97.7% (active)	11%	98% (active)	93.8% (active)	-14%	96% (active)	95.5% (active)	-4%	97% (active)	92% (active)	22%	98% (active)	95.7% (active)
CNC(=O)N(C)/N=C/c1ccc([N+](=O)[O-])o1	15%	67%	84.5% (active)	4%	40%	50.5%	14%	78% (active)	93.5% (active)	0%	36%	54.6%	17%	55%	45.5%	24%	76% (active)	91.8% (active)
CNC(=S)/N=c1/sc([N+](=O)[O-])c(C)n1C	-26%	-4%	65.5%	-6%	0%	12.5%	-7%	7%	67.7%	-33%	-14%	-1.95%	-4%	5%	44.9%	-20%	-12%	54.8%
O=C(O)C1CCc2ccc3ccccc3c2C1c1cccc2ccccc12 (stereo not given)	42%	98% (active)	98.1% (active)	36%	98% (active)	98% (active)	32%	98% (active)	97.7% (active)	61%	98% (active)	97% (active)	40%	98% (active)	97% (active)	52%	98% (active)	98% (active)
CCN1CCC(O)(/C=C/c2cccc(C)c2)C(C(=O)/C=C/c2cccc(C)c2)C1 (stereo not given)	42%	96% (active)	91% (active)	41%	98% (active)	93% (active)	95% (active)	92% (active)	90.8% (active)	91% (active)	93% (active)	90.2% (active)	95% (active)	96% (active)	88.2% (active)	64%	98% (active)	92.7% (active)
CCCCCCCCCCCCCCSC(=NCC)NCC	99% (active)	99% (active)	99.2% (active)	100% (active)	100% (active)	99.5% (active)	100% (active)	100% (active)	99.2% (active)	99% (active)	99% (active)	97.4% (active)	99% (active)	99% (active)	99.3% (active)	99% (active)	99% (active)	99% (active)
C1=C(c2ccccc2)CCc2c1ccc1ccccc21	5%	-8%	-3.45%	-6%	3%	-10.8%	1%	16%	0%	-9%	-10%	4.35%	7%	10%	16%	-1%	21%	5.7%
CCC(C)(C)c1ccc(OCCO)c([N+](=O)[O-])c1	10%	70% (active)	77.3% (active)	8%	71% (active)	0.1%	15%	92% (active)	74% (active)	13%	64%	25.9%	19%	88% (active)	72.4% (active)	29%	90% (active)	56.9%
CN(C(=O)c1cccs1)C(=S)N1CCN(c2ccccc2)CC1	-26%	66%	79.8% (active)	6%	68%	67%	-2%	70% (active)	84.8% (active)	-8%	56%	49.9%	-14%	83% (active)	61.3%	-18%	90% (active)	67.2%

— PubChem BioAssay (NCI)
